The results in this text go back to PubChem BioAssay (Tox21).

SMILES strings stand for the structures. Several values for one entry are separate records, joined by “and”; a condition that tells them apart may be missing. Identical values can stand only once. Records with an inconclusive call do not appear. Some compounds were tested as several samples or in several runs, with calls that do not always agree. Activity calls are given as the source filed them. Unless noted, the call rests on the fitted dose curve; in most records, active means well fitted curve in the direction sought with a large enough effect in the repeat runs; inconclusive means weak or mixed curves; inactive means no such curve, though single readings can be large; an effect the other way counts as inactive or inconclusive.

Experiment [1] is described as follows: qHTS assay to identify small molecule antagonists of the estrogen related receptor (ERR) signaling pathway from Tox21 library - cell viability counter screen (AID 1224834). Further: nearly all actives have a fitted effect of over 30% in size. Further: potency means the concentration at half of the fitted maximal effect. The method in brief:
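In this quantitative HTS format, ERR cells receive compounds in DMSO and are incubated for 17.5 h at 37 C. Live-cell protease activity is then detected with CellTiter-Fluor.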

The target in experiment [2] is Luciferin 4-monooxygenase (Photinus pyralis) (UniProt P08659). The experiment is described as follows: qHTS assay to identify small molecule inhibitors of firefly luciferase (AID 1224835). Further: series mostly up to about 120 µM; nearly all actives have a fitted effect of over 25% in size. The procedure, abridged: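 Quantitative HTS format; KM concentrations of both substrates. Purified P. pyralis FLuc activity quantified from luminescence images.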
Chain of Luciferin 4-monooxygenase (Photinus pyralis) (P08659 whole entry, looked up): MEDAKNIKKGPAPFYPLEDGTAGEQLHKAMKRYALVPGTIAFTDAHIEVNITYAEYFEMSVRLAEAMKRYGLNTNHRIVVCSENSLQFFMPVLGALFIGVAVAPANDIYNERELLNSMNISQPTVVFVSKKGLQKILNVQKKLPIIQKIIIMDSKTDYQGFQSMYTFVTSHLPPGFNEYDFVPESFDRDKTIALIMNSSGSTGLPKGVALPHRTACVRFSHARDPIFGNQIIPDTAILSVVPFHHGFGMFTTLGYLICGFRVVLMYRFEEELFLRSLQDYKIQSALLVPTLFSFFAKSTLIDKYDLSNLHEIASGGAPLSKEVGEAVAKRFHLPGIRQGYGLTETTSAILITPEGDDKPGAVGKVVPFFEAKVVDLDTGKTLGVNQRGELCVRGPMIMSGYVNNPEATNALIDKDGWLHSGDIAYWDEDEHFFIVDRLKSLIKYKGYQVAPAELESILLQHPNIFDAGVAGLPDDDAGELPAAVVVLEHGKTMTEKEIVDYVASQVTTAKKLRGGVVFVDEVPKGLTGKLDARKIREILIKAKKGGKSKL
In general terms: qHTS replaces the single test concentration by a dilution series.

Experiment [3] can be described thus: qHTS assay to identify small molecule agonists of the constitutive androstane receptor (CAR) signaling pathway - cell viability counter screen (AID 1224836). Further: nearly all actives have a fitted effect of over 45% in size. Further: potency means the concentration at half of the fitted maximal effect. The method in brief:
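HepG2 cells stably carrying hCAR and a CYP2B6-2.2kb reporter were plated 4 h, then given compounds at 15 concentrations plus PK11195 (final 0.75 uM). After 23 h at 37 C, viability was read by CellTiter-Fluor fluorescence.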

The nature of experiment [4]: qHTS assay to identify small molecule antagonists of the constitutive androstane receptor (CAR) signaling pathway - cell viability counter screen (AID 1224837). Further: nearly all actives have a fitted effect of over 45% in size. Further: potency means the concentration at half of the fitted maximal effect. The method in brief: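 In quantitative HTS format, compounds at 15 concentrations were applied to HepG2 cells double-transfected with hCAR and CYP2B6-2.2kb under 50 nM CITCO stimulation; live-cell protease activity was read after 23 hr via CellTiter-Fluor.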

Experiment [5] deals with Nuclear receptor subfamily 1 group I member 3 (Homo sapiens) (UniProt Q14994). The experiment is described as follows: qHTS assay to identify small molecule antagonists of the constitutive androstane receptor (CAR) signaling pathway (AID 1224838). Further: nearly all actives have a fitted effect of over 40% in size. Further: potency means the concentration at half of the fitted maximal effect. The method in brief:
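CITCO-stimulated (50 nM final) HepG2 cells stably transfected with hCAR and CYP2B6-2.2kb luciferase were exposed to compounds at 15 concentrations for 24 h at 37 C/5% CO2. A luciferase reagent was added and luminescence recorded after 30 min.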

The target is the same in experiment [6]. The experiment is described as follows: qHTS assay to identify small molecule agonists of the constitutive androstane receptor (CAR) signaling pathway (AID 1224839).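 Further: HepG2 cells stably carrying human CAR and a CYP2B6 luciferase reporter; series mostly up to about 92 µM; nearly all actives have a fitted effect of over 15% in size.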 The method in brief:
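HepG2 cells stably expressing hCAR and a CYP2B6-2.2kb luciferase reporter were treated with compounds at 15 concentrations plus 0.75 uM PK11195 (final) for 24 h at 37 C; luminescence was read after ONE-Glo addition.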

A short description of experiment [7]: qHTS assay to identify small molecule antagonists of the estrogen related receptor signaling pathway with the pleiotropic PPARgamma coactivator (PGC) from Tox21 10K library - cell viability counter screen (AID 1224840; active means well fitted cell-killing curve with a large enough effect in the repeat runs, not every such curve was filed as active; further: nearly all actives have a fitted effect of over 40% in size; further: potency means the concentration at half of the fitted maximal effect). The method in brief: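 Viability counter screen, PGC/ERR cells: 17.5 h compound exposure at 37 C, CellTiter-Fluor fluorescence endpoint.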
Experiment [8] deals with Thyrotropin receptor (Homo sapiens) (UniProt P16473). The experiment is described as follows: qHTS assay to identify small molecule agonists of the thyroid stimulating hormone receptor (TSHR) signaling pathway (AID 1224843; calls by dose curve; further: nearly all actives have a fitted effect of over 45% in size; further: potency means the concentration at half of the fitted maximal effect). The method in brief: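 Compounds are titrated over 15 concentrations, in triplicate, onto TSHR-HEK293 cells seeded at 800/well. Plates sit 30 min at room temperature before cAMP-d2 and anti-cAMP cryptate are added; signal is read after a further hour.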
Chain of Thyrotropin receptor (Homo sapiens) (P16473 whole entry, looked up): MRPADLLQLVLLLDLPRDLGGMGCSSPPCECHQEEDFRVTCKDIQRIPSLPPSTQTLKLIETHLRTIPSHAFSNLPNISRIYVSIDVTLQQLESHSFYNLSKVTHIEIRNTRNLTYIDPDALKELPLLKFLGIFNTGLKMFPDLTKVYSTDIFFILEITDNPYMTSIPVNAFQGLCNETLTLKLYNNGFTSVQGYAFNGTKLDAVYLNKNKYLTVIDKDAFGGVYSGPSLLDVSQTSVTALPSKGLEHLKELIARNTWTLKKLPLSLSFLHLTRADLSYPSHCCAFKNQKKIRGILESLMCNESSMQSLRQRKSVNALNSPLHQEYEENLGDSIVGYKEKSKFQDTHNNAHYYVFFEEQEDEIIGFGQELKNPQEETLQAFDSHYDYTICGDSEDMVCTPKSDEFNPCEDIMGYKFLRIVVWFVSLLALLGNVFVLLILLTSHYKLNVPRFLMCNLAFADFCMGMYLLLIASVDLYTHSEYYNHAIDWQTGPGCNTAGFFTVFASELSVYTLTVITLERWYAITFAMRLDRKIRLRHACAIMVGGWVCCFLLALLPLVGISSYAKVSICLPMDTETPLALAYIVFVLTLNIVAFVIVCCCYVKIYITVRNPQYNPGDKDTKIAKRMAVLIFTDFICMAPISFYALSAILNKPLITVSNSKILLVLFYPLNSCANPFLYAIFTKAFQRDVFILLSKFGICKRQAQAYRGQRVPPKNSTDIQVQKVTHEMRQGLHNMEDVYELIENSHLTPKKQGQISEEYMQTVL

A short description of experiment [9]: qHTS assay to identify small molecule agonists of the hypoxia (HIF-1) signaling pathway - cell viability counter screen (AID 1224844; calls by dose curve; further: nearly all actives have a fitted effect of over 50% in size). The procedure, abridged: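 Same wells as the HIF-1 reporter screen; ME-180 cells carrying HRE-bla, 17 hr treatment at 37C; CellTiter-Glo luminescence read after 30 min at room temperature.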
The nature of experiment [10]: qHTS assay to identify small molecule agonists of H2AX (AID 1224845; active means well fitted activation curve with a large enough effect in the signal ratio in the repeat runs, not every such curve was filed as active; the % refers to the signal ratio). The method in brief: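 Wild-type CHO-K1 cells plated overnight, then exposed 3 hr at 37C to compounds at 15 concentrations (0.76% DMSO). Lysed, then HTRF anti-pH2AX(S139)-cryptate/anti-H2AX-d2 detection after 24 hr at room temperature; emissions 665 and 620 nm.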
The nature of experiment [11]: qHTS assay to identify small molecule agonists of H2AX - cell viability counter screen (AID 1224847; calls by dose curve; further: top concentration of the series differs between compounds; nearly all actives have a fitted effect of over 30% in size). The method in brief: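 Wild-type CHO-K1 cells (10% FBS medium) were plated overnight at 37C, exposed to compounds at 15 concentrations for 3 hr at 37C (0.76% DMSO final), and viability was read as CellTiter-Glo luminescence after 30 min at room temperature.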
Experiment [12] is described as follows: qHTS RealTime-Glo MT Cell Viability Assay in HepG2 cells - 24 hour (AID 1224867). Further: nearly all actives have a fitted effect of over 50% in size. The procedure, abridged:
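Compound treatment began 5 h after plating HepG2 cells (600/well) with NanoLuc luciferase and prosubstrate. Plates stayed at 37 C for 40 h; luminescence was captured at six time points, 0 h through 40 h.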

Experiment [13] is described as follows: qHTS RealTime-Glo MT Cell Viability Assay in HEK293 cells - 32 hour (AID 1224868). Further: nearly all actives have a fitted effect of over 50% in size. Further: potency means the concentration at half of the fitted maximal effect. The method in brief: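 Quantitative high-throughput screen of the Tox21 10K library in HEK293: cells and RealTime-Glo reagents plated together, compound added at 5 h, luminescence monitored through 40 h at 37 C.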
Experiment [14] in a line: A CellTox Green Cytotoxicity Assay to monitor cytotoxicity in HEK293 cells - 0 hour (AID 1224869). Further: nearly all actives have a fitted effect of over 50% in size. The procedure, abridged:
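Homogeneous no-lysis format: HEK293 cell suspension mixed with CellTox Green reagent, seeded, incubated 5 h at 37 C/5% CO2, then dosed by pintool with compound in DMSO.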

Experiment [15] is described as follows: qHTS assay to identify small molecule agonists of the hypoxia (HIF-1) signaling pathway (AID 1224846; active means well fitted activation curve with a large enough effect in the signal ratio in the repeat runs, not every such curve was filed as active; the % refers to the signal ratio). The procedure, abridged:
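In ME-180 cells bearing an HRE-bla construct, 17 h treatment with DMSO-dissolved compounds at 37C was followed by CCF4-AM loading to quantify reporter induction.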

A short description of experiment [16]: qHTS assay to identify small molecule antagonists of the estrogen related receptor signaling pathway with the pleiotropic PPARgamma coactivator (PGC) from Tox21 10K library (AID 1224841; call rule not given here). The procedure, abridged:
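In the PGC/ERR line, DMSO solutions of test chemicals are pin-delivered to 2,000 cells/well six hours after dispensing. Following eighteen hours' incubation, One-Glo reagent is added and luminescence recorded.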

Experiment [17] can be described thus: qHTS assay to identify small molecule agonists of the estrogen related receptor signaling pathway with the pleiotropic PPARgamma coactivator (PGC) from Tox21 10K library (AID 1224842). Further: nearly all actives have a fitted effect of over 15% in size. The method in brief: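 PGC/ERR reporter cells (NTP line) were seeded 2,000 per well, rested 6 h at 37 C/5% CO2, then pin-dosed with compounds in DMSO for 18 h at 37 C; luciferase read by One-Glo luminescence after 30 min at room temperature.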

Experiment [18] is described as follows: qHTS assay to identify small molecule antagonists of the estrogen related receptor (ERR) signaling pathway from Tox21 library (AID 1224848). The procedure, abridged: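 First, 2,000 ERR cells per well were plated and held 6 h at 37 C/5% CO2. Next, compounds in DMSO were pinned in and left 18 h at 37 C. Finally, ONE-Glo was added and luminescence read after 30 min at room temperature.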

Chain of Nuclear receptor subfamily 1 group I member 3 (Homo sapiens) (Q14994 whole entry, looked up): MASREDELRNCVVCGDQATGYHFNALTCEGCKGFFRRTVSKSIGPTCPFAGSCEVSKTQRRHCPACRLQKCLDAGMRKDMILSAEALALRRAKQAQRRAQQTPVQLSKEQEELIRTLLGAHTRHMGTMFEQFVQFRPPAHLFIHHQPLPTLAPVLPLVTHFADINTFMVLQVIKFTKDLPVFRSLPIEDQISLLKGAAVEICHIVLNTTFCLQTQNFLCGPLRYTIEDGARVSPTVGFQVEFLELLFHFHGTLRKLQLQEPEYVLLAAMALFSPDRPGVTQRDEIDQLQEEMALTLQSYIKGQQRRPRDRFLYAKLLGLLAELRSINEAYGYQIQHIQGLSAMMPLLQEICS

With `CN/C(=C\[N+](=O)[O-])NCCSCc1ccc(CN(C)C)o1`, the Potency entry in [1], in experiment [2], in experiment [3], in [4], in experiment [5] and in [6] was “inactive” in each case. The Potency result in experiment [7], in [8], in experiment [9], in [10], in [11] and in experiment [13] was “inactive” throughout. The Potency entry in [14] is “inactive”. The molecule was called inactive in experiment [12].
Consider `C[C@]12C[C@H](O)[C@H]3[C@@H](CCC4=CC(=O)CC[C@@]43C)[C@@H]1CC[C@@H]2C(=O)CO`, for which the Potency entry in experiment [1], in [2], in [3], in experiment [4], in experiment [5] and in [6] was “inactive” each time. Also, the Potency entry in experiment [7], in experiment [9], in [10], in experiment [11], in experiment [13] and in experiment [14] was “inactive” in each case. Moreover, the Potency in [8] was 12.2 µM (active) and inactive. In addition, the result in experiment [15] and in experiment [12] was inactive.
On to `CCCCOC(=O)CCCCCCCCC(=O)OCCCC`, for which the Potency entry in experiment [1], in experiment [2], in [3], in experiment [4], in experiment [5] and in experiment [6] was “inactive” each time. The Potency entry in experiment [7], in experiment [8], in experiment [10], in experiment [11], in experiment [13] and in experiment [14] was “inactive” throughout. In addition, the call in experiment [15] and in [12] was inactive.
For `Nc1cccc(N)c1`, the Potency result in [1], in experiment [2], in experiment [3], in experiment [4], in experiment [5] and in [6] was “inactive” throughout. The Potency entry in experiment [7], in [9], in experiment [10], in experiment [11], in experiment [13] and in [14] was “inactive” in each case. Also, the call in experiment [15] and in experiment [12] was inactive.
As for `C1CNCCN1`, the Potency entry in experiment [1], in experiment [2], in experiment [3], in experiment [4], in experiment [5] and in experiment [6] was “inactive” throughout. Further, the Potency entry in [7], in experiment [8], in experiment [10], in experiment [11], in [13] and in experiment [14] was “inactive” in each case. For the same molecule, the molecule was called inactive in [15] and in experiment [12].
With `Cn1cnc2c1c(=O)[nH]c(=O)n2C`, the Potency result in [1], in [2], in [3], in [4], in [5] and in experiment [7] was “inactive” in each case. For the same molecule, the Potency entry in [8], in experiment [9], in [10], in experiment [11], in [13] and in experiment [14] was “inactive” each time. Also, in experiment [12], the result was inactive.
For the molecule `CO[C@H]1C=CO[C@@]2(C)Oc3c(C)c(O)c4c(O)c(c(/C=N/N5CCN(C)CC5)c(O)c4c3C2=O)NC(=O)/C(C)=C\C=C[C@H](C)[C@H](O)[C@@H](C)[C@@H](O)[C@@H](C)[C@H](OC(C)=O)[C@@H]1C`, the Potency in [1] was 27.4 µM (active) and 31 µM (active) and 23.7 µM (active); in [3], 27.4 µM (active); in experiment [4], 30.8 µM (active); in experiment [5], 54.8 µM (active) and inactive; in experiment [7], 27.4 µM (active); in [16], 48.8 µM (active) and 23.7 µM (active). Further, the Potency in [18] was 48.8 µM (active) and 23.7 µM (active); in [13], 19.6 µM (active) and 9.88 µM (active). In addition, the Potency entry in experiment [6], in [17], in experiment [8], in [11] and in experiment [14] was “inactive” each time. Besides, the molecule was called inactive in experiment [12].
Take `CC(=O)Oc1ccccc1C(=O)O`: the Potency entry in experiment [1], in experiment [2], in [3], in experiment [4], in experiment [7] and in [8] was “inactive” each time. The Potency result in experiment [9], in experiment [10], in experiment [11], in experiment [13] and in [14] was “inactive” each time. For the same molecule, the molecule was called inactive in experiment [12].
`O=[N+]([O-])c1ccc(O)cc1`: the Potency in [1] is 50.4 µM (active) and 30.6 µM (active) and 54.5 µM (active); in experiment [3], 50.4 µM (active); in experiment [7], 30.6 µM (active). Further, the Potency entry in experiment [2], in experiment [5], in [6], in experiment [8], in [9] and in [10] was “inactive” in each case. The Potency result in [11], in experiment [13] and in experiment [14] was “inactive” throughout. Further, the outcome in experiment [15] and in experiment [12] was inactive.
